Test results taken from the supplement of paper PMC3724861.
Many of the other results were omitted from the sample, so hits are more common in it than they were. No count for the full screen is at hand. A number with no mark means an inactive call.

System: T1, Caupolican (Caup) homeodomain DNA-binding domain
T1 sequence: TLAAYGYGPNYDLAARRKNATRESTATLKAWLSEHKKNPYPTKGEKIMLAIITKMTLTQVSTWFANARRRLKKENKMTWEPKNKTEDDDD
Assay: PBM E-score (8-mer, recovered from the published 9-mer minima) (E-score (dimensionless, -0.5 to 0.5)); Drosophila protein; higher = stronger relative binding preference, active = 0.31 or more
Method in brief: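 Caup's homeodomain DNA-binding domain (residues 214-303) was made by in vitro transcription and translation and applied at 100 nM to custom-designed protein binding microarrays. Each value is an enrichment score that gives relative binding preference for a short DNA word, with higher meaning stronger. The 8-mer values were recovered from published 9-mer scores, each of which was the minimum of its two constituent 8-mer scores. A cutoff of 0.31 marks candidate sites.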

| Sequence | PBM E-score |
| --- | --- |
| AATGACAT | 0.298 |
| ATCACATA | 0.239 |
| ATTGGGCG | -0.135 |
| AGTGTACC | 0.207 |
| AGTGTAGA | 0.162 |
| GTAACATA | 0.345 (active) |
| CAGACTGC | -0.0434 |
| CTTTGTCA | 0.0793 |
| GCCGTGAA | -0.0891 |
| AGCCCACT | -0.166 |
| TAACAAAA | 0.119 |
| TATACATA | 0.326 (active) |
| GCATCGTA | -0.088 |
| GGACCCAC | -0.208 |
| CTGTCAGA | 0.0887 |
| GTGTAACA | 0.397 (active) |
| AACATCTT | 0.246 |
| CCTGTACC | 0.11 |
| AACGACAT | 0.358 (active) |
| AAACACAT | 0.229 |
| ACACGATA | 0.322 (active) |
| GTGAACAC | 0.256 |
| ATACACAG | 0.193 |
| GCTTACAC | 0.169 |
| AAGTAAAG | -0.0403 |

| Sequence | PBM E-score |
| --- | --- |
| AAACATTT | 0.252 |
| GCATGAAA | 0.111 |
| AATTAGAC | 0.132 |
| ACGTAACG | 0.0522 |
| CTTGTCGA | 0.303 |
| ATCTAGTG | 0.0489 |
| CCGTGTAC | 0.411 (active) |
| ATTGTACC | 0.2 |
| ATGAATCG | 0.0391 |
| CAAACACG | 0.315 (active) |
| AACAAGAA | 0.321 (active) |
| CCATCATA | 0.02 |
| CACCTACA | 0.17 |
| TCATGTAA | 0.427 (active) |
| AGTGGTGG | -0.0979 |
| CGGTGTGA | 0.0901 |
| ATGTCATA | 0.4 (active) |
| CGAACGAC | 0.0606 |
| CAAGTTAA | 0.137 |
| AACATGGA | 0.325 (active) |
| AACTACAA | 0.342 (active) |
| AATGACAC | 0.277 |
| ATAGTACC | 0.134 |
| ACAATCCG | 0.117 |
| ACGTAAAT | 0.102 |

| Sequence | PBM E-score |
| --- | --- |
| GTGTATCA | 0.276 |
| CGTTGTCA | 0.251 |
| AACGAACA | 0.305 |
| GCATGTGA | 0.176 |
| CACAAACA | 0.24 |
| AACAACTA | ≥ 0.319 (active) |
| GGGTGTGA | -0.0838 |
| AACCATGT | 0.347 (active) |
| CGGGACTC | -0.204 |
| CCGAGGGC | -0.267 |
| CGTCCGGC | -0.219 |
| TGAACACA | 0.309 |
| AACACGGG | 0.32 (active) |
| CTGTGTAC | 0.272 |
| AGTGGACC | -0.151 |
| CGTTTCCC | -0.165 |
| ATGGTATC | 0.109 |
| CCCAAGCA | -0.0938 |
| AGATCGGC | -0.152 |
| CCATGATC | 0.0355 |
| ACACATGC | 0.236 |
| GACTTACA | 0.246 |
| GACATGAA | 0.318 (active) |
| AACTTGTC | 0.27 |
| CCATAGCA | 0.0725 |

| Sequence | PBM E-score |
| --- | --- |
| AATACATG | 0.424 (active) |
| ACAACATC | 0.356 (active) |
| CATGTAGC | 0.332 (active) |
| GTTGTTGA | 0.321 (active) |
| AGTATCTG | 0.00127 |
| TAACGCTA | -0.0254 |
| ATGTTACA | 0.406 (active) |
| GTTTTTGA | 0.084 |
| CCTCCGCA | -0.12 |
| AAACATCG | 0.217 |
| AGACACAT | 0.213 |
| ACAACACA | ≥ 0.395 (active) |
| AAGATGGC | -0.0976 |
| ACCTAGAA | 0.08 |
| TAACTATA | 0.18 |
| GGGGTAAC | -0.00369 |
| CCCATAAC | 0.0433 |
| AGAACCCT | -0.163 |
| AGCGTTCG | -0.141 |
| ATGTCGCA | 0.331 (active) |
| ACATGAGA | 0.344 (active) |
| ATAAGGAA | 0.0175 |
| ACGCATCC | -0.0982 |
| CCATACAC | 0.105 |
| CCTGTTAA | 0.188 |

| Sequence | PBM E-score |
| --- | --- |
| GTGTATAA | 0.202 |
| CATTTGCG | 0.00242 |
| CACATACA | 0.232 |
| GCCGGGTA | -0.161 |
| ATCATGGA | 0.00242 |
| ACCCCATC | -0.158 |
| CCAGTACA | 0.3 |
| CCGTTTTC | -0.0987 |
| ACAAGTCT | 0.296 |
| CGTGTAAG | 0.333 (active) |
| CTTACAAG | 0.343 (active) |
| CGTAAACG | -0.0383 |
| AAATGTTC | 0.247 |
| TCCATGGA | 0.0552 |
| ATTGTTGA | 0.279 |
| GGATAACA | 0.238 |
| TCACATAA | 0.182 |
| AACTAACT | -0.00416 |
| GGTGGTTA | 0.0166 |
| TCTTGTAA | 0.371 (active) |
| ACCACATG | 0.212 |
| GATTCGGC | -0.0366 |
| AAACATCA | 0.279 |
| AAACAAAA | 0.189 |
| AGCTGTAA | 0.166 |

| Sequence | PBM E-score |
| --- | --- |
| ATACATCC | 0.276 |
| ATCGTACA | 0.349 (active) |
| AGGACAAG | 0.254 |
| GTACAGAA | 0.136 |
| GCAACACA | 0.144 |
| ATAACATG | 0.424 (active) |
| GCACATCA | 0.0977 |
| AGGTTGTA | ≥ 0.333 (active) |
| GGACATGA | 0.304 |
| GATGTTCA | 0.303 |
| CATACATA | 0.286 |
| ACCCAAGC | -0.122 |
| TTCTAGAA | -0.0405 |
| GGTGTTTA | 0.124 |
| ATGGTACA | 0.32 (active) |
| CACATGGC | -0.0837 |
| CAGGGGAC | -0.193 |
| GATGTTCC | 0.281 |
| CAACCCCA | -0.102 |
| AGGAGTAT | 0.00187 |
